According to paper PMC4336329 (PLoS ONE, 2015):
Among all 310,000 compounds or so, about 2,200 (0.71%) showed an effect of 50% or more. Effects have a minus sign here. What follows is part of a selection rich in strong results, with near analogues and random picks from the rest.

Biological target: human ether-à-go-go-related gene (hERG) potassium channel (human, UniProt Q12809)
Assay: primary screen, population patch clamp on CHO cells stably expressing hERG; higher = less effect of the substance

Chain of human ether-à-go-go-related gene (hERG) potassium channel (Q12809 whole entry, looked up): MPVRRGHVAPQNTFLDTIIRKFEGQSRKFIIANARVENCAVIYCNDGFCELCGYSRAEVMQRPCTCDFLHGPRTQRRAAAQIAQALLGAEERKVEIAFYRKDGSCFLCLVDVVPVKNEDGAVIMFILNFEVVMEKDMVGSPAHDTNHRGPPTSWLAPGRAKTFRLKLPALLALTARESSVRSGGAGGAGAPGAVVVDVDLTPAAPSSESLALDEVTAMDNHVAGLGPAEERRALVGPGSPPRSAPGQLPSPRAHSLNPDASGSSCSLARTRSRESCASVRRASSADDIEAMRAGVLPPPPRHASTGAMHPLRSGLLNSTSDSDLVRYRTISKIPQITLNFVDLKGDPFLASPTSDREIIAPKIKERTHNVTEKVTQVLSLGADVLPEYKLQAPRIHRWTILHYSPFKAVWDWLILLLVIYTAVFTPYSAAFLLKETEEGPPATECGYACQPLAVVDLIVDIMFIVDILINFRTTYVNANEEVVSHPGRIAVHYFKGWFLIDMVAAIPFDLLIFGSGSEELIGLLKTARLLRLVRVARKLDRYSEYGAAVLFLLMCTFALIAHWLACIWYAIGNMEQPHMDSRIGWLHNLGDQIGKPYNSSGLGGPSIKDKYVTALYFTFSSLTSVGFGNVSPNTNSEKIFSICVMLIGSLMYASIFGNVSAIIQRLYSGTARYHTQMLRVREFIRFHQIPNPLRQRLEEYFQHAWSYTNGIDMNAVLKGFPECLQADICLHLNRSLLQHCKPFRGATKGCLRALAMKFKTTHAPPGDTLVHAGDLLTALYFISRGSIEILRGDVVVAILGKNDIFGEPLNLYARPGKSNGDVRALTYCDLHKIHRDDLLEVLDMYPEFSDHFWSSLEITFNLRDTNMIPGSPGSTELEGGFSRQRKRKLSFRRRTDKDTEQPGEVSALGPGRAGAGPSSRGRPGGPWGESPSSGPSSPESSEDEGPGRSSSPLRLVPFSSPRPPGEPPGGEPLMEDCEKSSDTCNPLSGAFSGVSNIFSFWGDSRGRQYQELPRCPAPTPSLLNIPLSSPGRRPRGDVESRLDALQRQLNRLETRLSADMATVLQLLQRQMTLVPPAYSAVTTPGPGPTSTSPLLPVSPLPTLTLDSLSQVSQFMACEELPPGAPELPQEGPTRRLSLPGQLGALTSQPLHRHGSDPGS

Structure (SMILES) | hERG current change (%, negative = inhibition) at 1uM
CS(=O)(=O)N1CCN(c2ccccc2NC(=O)c2ccc3c(c2)OCCO3)CC1 | 9.09%
CN(C)CCCN(C(=O)c1ccc2c(c1)OCCO2)c1nc2ccc(Cl)cc2s1.Cl | -3.81%
O=C(c1ccco1)N1CCN(c2ncnc3c2[nH]c2ccc(Cl)cc23)CC1 | -70.1%
CC(NC(=O)CCC(=O)N1CCCCCC1)c1ccccc1 (stereo not shown) | 16.8%
CC(NC(=O)CSCc1ccc(Br)cc1)c1ccccc1 (stereo not shown) | 9.08%
CCC[C@H](CN[C@@H](CNC)[C@H](C)CC)NCCc1cc(C(F)(F)F)cc(C(F)(F)F)c1 | 0.0872%
O=c1c(=Nc2ccccc2O)c(=O)c2ccccc12 | 17.3%
Cc1ccc(C(=O)NCC(=O)N2CCCCCCC2)cc1 | 20.7%
CC(C)CCC(CCNCc1ccccn1)c1ccc2c(c1)OCO2.Cl (stereo not shown) | -79.1%
Cc1cc(N2CCN(S(=O)(=O)c3ccc(C)c(C)c3)CC2)c2ccccc2n1 | -18.3%
CCOC(=O)C1=NN(c2ccc(C)cc2)C2(S1)SC(C(C)=O)=C(C)N2c1ccccc1 (stereo not shown) | 8.85%
O=S(=O)(NC1CC1)c1ccc(F)c(F)c1 | 10.1%
O=c1cc(CN2CCN(C/C=C/c3ccccc3)CC2)c2cc(O)c(-c3ccccc3)cc2o1 | 12.8%
CC(C)C(NC(=O)C1CCCCC1)C(=O)N1CCN(c2ccc(F)cc2)CC1 (stereo not shown) | -32.1%
O=C(NCc1ccccn1)/C(=N/O)c1ccccc1 | 9.34%
COCCN=C1Sc2nc3cc(C)c(C)cc3cc2CN1Cc1cccs1 | 8.08%
O=C(CN1CCN(c2ccc(O)cc2)CC1)Nc1ccc(SC(F)F)cc1 | -78.4%
O=C(Cn1cnc2cc([N+](=O)[O-])ccc2c1=O)Nc1ccccc1Cl | 6.18%
CCN(CC1CCCN(CCc2cccc(OC)c2)C1)C(=O)c1ccoc1C (stereo not shown) | -27.8%
COc1ccc(-c2cc(=[NH+]c3ccccc3)c3cc(C)ccc3o2)cc1.[O-][Cl+3]([O-])([O-])[O-] | 14%
Cc1cccc(OCC(=O)N2CCN(Cc3ccncc3)CC2)c1.O=C(O)C(=O)O | 10.2%

Structure (SMILES) | hERG current change (%, negative = inhibition) at 1uM
CC1(C)OC(=O)C(=CNc2ccccc2)C(=O)O1 | 2.21%
CC1CCN(CCCn2c(SCC(=O)NC3CCCC3)nc3ccccc3c2=O)CC1 | -64.8%
Cc1ccc(C)c(CN2C(=O)CSc3ccc(C(=O)NCC(C)CN4CCC(C)CC4)cc32)c1 (stereo not shown) | -70.4%
CN(c1ccc(OCC(=O)NCc2cccnc2)cc1)S(=O)(=O)c1ccc(Cl)cc1 | -4.28%
Cc1ccc(S(=O)(=O)N2CCOC2CNC(=O)C(=O)NCCCc2ccccc2)cc1 (stereo not shown) | 5.36%
O=C(NC1CC2CCCC(C1)N2Cc1ccccc1)c1cccc(Cl)c1 (stereo not shown) | -12.1%
Cc1csc(NC(=O)C2=NN(c3ccccc3)C(=O)CC2)n1 | 9.03%
Cc1ccc(C(=O)NC2CCN(S(=O)(=O)c3ccc(F)cc3)CC2)cc1 | 9.73%
Cc1cccc(OCC(=O)N2CCN(S(C)(=O)=O)CC2)c1 | 9.87%
CC1=C(C(N)=O)C(c2ccc(Br)cc2)n2nc(CCCO)nc2N1 (stereo not shown) | 13.1%
CCN(CC)Cc1c(O)ccc2occ(C(=O)c3ccc(OC)cc3)c12 | -64.2%
COc1cccc(NC(=O)CSc2nnc(-c3ccoc3C)n2-c2ccccc2)c1 | -17.5%
COc1ccc(C(=O)N/N=C/c2ccc(OC)c(CN3CCN(c4ccc(F)cc4)CC3)c2)cc1 | -83.5%
COc1cccc(C(=O)NNS(=O)(=O)c2ccc(C)cc2)c1 | 13%
COc1ccc(CNCc2c(F)cccc2F)cc1OC.O=C(O)C(=O)O | 14.6%
CCCCN(C(=O)/C=C/c1ccco1)c1c(N)n(Cc2ccccc2)c(=O)[nH]c1=O | 7.19%
CCCC(=O)Nc1ccc2c(c1)nc(CCN1CCN(c3ccccn3)CC1)n2C | 1.68%
CC1(C)Cc2c(cnn2-c2ccccc2)C(NC(=O)CCc2ccc(=O)[nH]n2)C1 (stereo not shown) | 8.83%
Cc1ccc(-n2c(SCC(=O)NCc3cccs3)nnc2-c2ccoc2C)cc1 | -16.5%
C=C(C)CNC(=O)CCc1nnc(C2(c3ccc(Cl)cc3)CCC2)o1 | 12.3%
Cc1cc2nc(C3CCN(Cc4nnnn4Cc4ccccc4)CC3)[nH]c2cc1C | -50.7%

Structure (SMILES) | hERG current change (%, negative = inhibition) at 1uM
N#Cc1nc(Cc2ccccc2)oc1N1CCCC1 | 4.79%
COc1ccc(CN2CCC(N3CC(C)OC(C)C3)CC2)c(OC)c1OC.O=C(O)C(=O)O (stereo not shown) | 2.62%
N=c1c(S(=O)(=O)c2ccc(Cl)cc2)cc2c(=O)n3ccccc3nc2n1CC1CCCO1 (stereo not shown) | 6.52%
O=[N+]([O-])c1ccc(N2CCN(C(=S)NCc3ccc(Cl)cc3)CC2)cc1 | 12.9%
Cc1ccc(S(=O)(=O)NCc2ccc(C(=O)NCCCN3CCN(C)CC3)cc2)cc1 | 13.4%
O=C(NCCc1ccccc1)C(=O)Nc1ccc([N+](=O)[O-])cc1 | 11%
O=C(C1=NN[C@@H]2C(=O)N(c3cccc(F)c3)C(=O)[C@H]12)c1ccc2ccccc2n1 | 6.85%
COc1ccc(-n2c(-c3ccc(Br)cc3)c[n+]3c2CCc2ccccc2-3)cc1.[Br-] | -90.6%
COc1cc2c(cc1OC)CN(CCC(C)c1ccc(Cl)cc1)CC2.O=C(O)/C=C\C(=O)O (stereo not shown) | -50.5%
Cc1ccc(-c2nnc(SCc3ccc(C#N)cc3)n2Cc2ccco2)cc1 | -19.2%
O=C(O)/C=C\C(=O)O.O=[N+]([O-])c1ccc2nc(N3CCNCC3)ccc2c1 | 1.34%
CN(C)S(=O)(=O)N1CCC(CO)(CCc2ccccc2)CC1 | 12%
CCOC(=O)C1(CCOc2ccccc2)CCN(C(=O)c2cncs2)CC1 | -27.4%
CCCn1c(SCC(=O)N2CCN(C(=O)c3ccco3)CC2)nc2ccccc2c1=O | -84.8%
COc1ccc2[nH]c3c(NCCCOC(C)C)ncnc3c2c1 | 22.8%
Cc1ccc(C(=O)NNC(=O)c2n[nH]c(=O)c3ccccc23)cc1C | 5.71%
COc1ccc(OCCN2CCN(C(=O)c3ccc(OC(F)F)c(OC)c3)CC2)cc1 | -62.6%
Clc1cccc(CSc2nnc(-c3cccnc3)n2Cc2ccco2)c1 | -61%
COc1ccc(N2CCN(C(=O)c3cc(=O)c4cc(C)ccc4o3)CC2)cc1 | -3.09%
